# Compounds with a hit are over-represented: about 12% of the library has one in this group of screens.
# AMA1 RON2 block: inhibitors of Plasmodium falciparum AMA1-RON2 interaction; AlphaScreen AMA1-biotinylated RON2 peptide binding; Potency, µM (doses to about 58.2 µM), inactives show at the highest dose activity change, negative = inhibition, actives largely listed as inhibitors; AID 720542; hit rate 0.2% among 360,000;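 note: potency is the fitted concentration of half-maximal effect; 0% = vehicle wells and -100% = peptide control; nearly all actives have a fitted effect of over 45% in size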
#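 AMA1 (3D7) with his tag at 25 nM final met compounds first, then biotinylated RON2 peptide at 25 nM; detection used donor plus acceptor beads, 10 µg/mL apiece, read by AlphaScreen after 30 min at room temperature.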
# NS1 inh: influenza NS1 inhibition | Potency, µM (doses to about 46.1 µM), inactives show at the top dose activity, positive = more growth | hit rate 0.4% among 270,000 | AID 2326; calls by dose curve; note: potency is the fitted concentration of half-maximal effect; actives are rising curves; nearly all actives have a fitted effect of over 50% in size
#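 In this qHTS, NS1 from influenza A is expressed in budding yeast, where it slows growth. Cells are switched from glucose to 2% galactose medium (pH 6.0, -URA), treated with compound, and growth recovery is read at OD600.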
# Pf growth 96h: inhibits malaria parasite growth, 96 h | P. falciparum luciferase reporter growth, 96 h | Potency, µM (series often up to 28.7 µM), for inactives: at the top dose activity change, negative = inhibition, most hits filed as inhibitors | hit rate 6.9% among 320,000; note: potency is the fitted concentration of half-maximal effect; % is set by controls: 0 for no effect and ±100 for the full control effect
#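 Readout is luminescence from an integrated firefly luciferase in P. falciparum. Red cells, 2% hematocrit and 0.05% parasitemia final, were cultured with compound through two parasite generations (96 hours) at 37 C, 5% CO2.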
# Pf growth 48h: inhibits P. falciparum growth in the first generation, 48 h; P. falciparum luciferase growth in erythrocytes, 48 h; Potency, µM (titrated, usually from 28.7 µM), for the others: at the highest dose activity change, negative = inhibition, actives largely listed as inhibitors; hit rate 5.9% among 310,000; AID 504832; note: potency is the fitted concentration of half-maximal effect; % is set by controls: 0 for no effect and ±100 for the full control effect
#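 Parasite viability was followed by luminescence of a genomically integrated firefly luciferase. Cultures held 0.1% parasitemia at 2% hematocrit (final), incubated under 5% CO2 at 37 C.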
# SARS PLP yeast: SARS-CoV PLP inhibition in yeast; S. cerevisiae expressing SARS-CoV PLpro, growth rescue; Potency, µM (doses to about 32.9 µM), for inactives: at the top dose activity, positive = growth rescue, actives largely listed as activators; hit rate 0.19% among 330,000; AID 485353; calls by dose curve; note: potency is the fitted concentration of half-maximal effect; 0% is about no effect; nearly all actives have a fitted effect of over 55% in size
# HCV inh: blocks hepatitis C virus; Potency, µM (highest dose often 41.8 µM), for inactives: at the highest dose activity change, negative = inhibition, most hits filed as inhibitors; AID 651820; hit rate 3.4% among 340,000; Huh7.5.1 HCVcc-Cre infection, luciferase reporter, 44 h; note: potency is the fitted concentration of half-maximal effect; % is set by controls: 0 for no effect and ±100 for the full control effect
#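 Cells seeded at 1,000/well and cultured 4 h, then compounds added followed by HCVcc-Cre virus (~0.5 moi). After 44 h further culture, luciferase substrate was added, plates held 15 min at room temperature, and luminescence read for 15 sec.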
# NS1 inh valid: validation of influenza NS1 protein function inhibitors; shares compounds with NS1 inh; influenza NS1 function cell assay, 15-point titration; activity change, negative = inhibition, % at 32.9 µM; 1,400 tested, under 10 active; AID 492980; calls by dose curve; note: 0% is about no effect
# PR8 titer: influenza NS1 inhibitors: inhibition of influenza A/PR/8/34 replication. shares compounds with NS1 inh. MDCK infected influenza A/PR/8/34, virus titer TCID50; active compounds read low. virus titer (log TCID50), log10 TCID50 at 5 µM. hit rate 30% among 95. AID 504647; call rule not given here
# Starred values were filed as active, the others as inactive; ? = inconclusive; . = not tested or not shown; [ ] = dose if it differs, or a comment. Unless noted, calls come from the whole dose curve; as a rule, active = well fitted curve in the direction sought with a large enough effect; inconclusive = small, poorly fitted or top-dose-only effect, or another doubt; inactive = no such curve, though single readings can be large; an effect the other way counts as inactive or inconclusive.
SMILES,AMA1 RON2 block,NS1 inh,Pf growth 96h,Pf growth 48h,SARS PLP yeast,HCV inh,NS1 inh valid,others
CCCN(C(=O)Cc1ccc(S(=O)(=O)N2CCOCC2)s1)c1c(N)n(Cc2ccccc2)c(=O)[nH]c1=O,23.6%,.,.,.,.,16.1%,.,
CN(C)S(=O)(=O)c1ccc(Cl)c(NC(=O)COC(=O)/C=C/c2ccc(S(=O)(=O)N3CCOCC3)cc2)c1,-19.1%,20µM*,-0.6%,4.5%,10.8%,44.0%,?,
NNC(=O)CN1C(c2ccccc2Br)=Nc2ccc(Br)cc2C1c1ccccc1 (stereo unspecified),23.9%,4.47µM*,?,?,16.4%,7.7%,-2.4,PR8 titer=8.33
CCC(=O)Nc1ccc(-c2csc(NNC(C)=O)n2)cc1,72.0%,28.0%,44.6%,-0.6%,-18.5%,10.4%,.,
CN(C)[C@H]1CCN([C@H]2CS(=O)(=O)N[C@@H]2COCc2ccccc2)C1,17.1%,.,.,.,.,.,.,
COc1ccc(/C=N/NC(=O)c2ccc3ccccc3c2)cc1OS(=O)(=O)c1ccc(NC(C)=O)cc1,10.1%,10µM*,?,?,3.9%,?,23.9,
CCN(CC)c1ccc(C=C(c2nnnn2-c2ccccc2)c2nnnn2-c2ccccc2)cc1,-11.6%,7.94µM*,34.2%,?,6.9%,?,15.5,
O=C(NC1CCCc2ccccc21)c1cccc(S(=O)(=O)N2CCN(c3ccccc3)CC2)c1 (stereo unspecified),-8.4%,11.2µM*,.,10.4µM*,?,?,5.6,
CCS(=O)(=O)Nc1cccc(C2=NN(S(=O)(=O)c3ccc(C)cc3)C(c3cccs3)C2)c1 (stereo unspecified),-26.2%,12.6µM*,0.0%,?,-5.1%,-2.6%,13.5,
CCS(=O)(=O)Nc1cccc(C2=NN(S(=O)(=O)c3ccccc3)C(c3cccs3)C2)c1 (stereo unspecified),-9.8%,10µM*,?,?,5.4%,-7.1%,17.3,
N#Cc1nnn(-c2ccc(Cl)cc2)c1N,-3.4%,4.2%,5.1%,18.9%,0.2%,11.9%,.,
Cc1cc(C)nc(OC(C(=O)O)C(OCC(C)C)(c2ccccc2)c2ccccc2)n1 (stereo unspecified),-4.2%,6.31µM*,-5.7%,7.1%,-4.3%,9.5%,32.2,
O=C(C[n+]1cccc(C(=O)Nc2ccccc2)c1)c1ccc([N+](=O)[O-])cc1,-6.8%,2.51µM*,-2.0%,-77.3%,3.8%,11.2µM*,27.6,PR8 titer=7.66
COc1ccccc1NC(=O)CN1CCC(n2nnc3cc(F)ccc32)CC1,-2.5%,-33.1%,?,?,-4.0%,?,.,
CN1CCN(S(=O)(=O)c2ccc(C(F)(F)F)cc2)C(c2ccccc2)C1 (stereo unspecified),5.9%,.,-26.1%,?,-2.9%,6.0%,.,
CCCOc1ccc(-c2nc(-c3ccc(N)cc3)cs2)cc1,.,12.6µM*,92.6%,49.0%,-0.2%,.,4.0,
O=C1CC(c2ccco2)CC(O)=C1C=NCC1CCNCC1 (stereo unspecified),-6.0%,10µM*,?,26.2%,4.8%,17.0%,1.8,
CC(C)NC(=O)C1CCCN(S(=O)(=O)c2cccs2)C1 (stereo unspecified),6.3%,2.24µM*,6.9%,54.4%,8.3%,-11.3%,-2.4,
C/C=C/COC(=O)c1[nH]c2c(c1C)C(=O)CC(c1ccc(N(C)C)cc1)C2 (stereo unspecified),-16.4%,12.6µM*,17.0%,?,-16.0%,5.62µM*,?,
COc1ccccc1C(=O)NC(=O)CSc1nncn1C(C)C,11.8%,.,27.9%,-4.3%,-3.8%,-3.1%,.,
N=C1Sc2ccccc2C2=NCCCN12,.,-25.0%,.,.,.,.,.,
Cc1oc(C(C)(C)C)cc1C(N)=O,0.8%,-0.8%,-8.0%,?,-0.7%,10.5%,.,
CCC(=O)N1CCC2(CC1)Oc1ccc(Cl)cc1C(=O)C21CC(c2ccccc2)=NO1 (stereo unspecified),11.1%,?,?,?,0.3%,-10.1%,?,
COc1ccc(S(=O)(=O)Nc2ccc3c(c2)OCCO3)cc1OC,-8.9%,3.3%,-0.1%,4.3%,5.4%,3.6%,.,
CC(=O)Nc1ccc(NC(=S)NC(=O)C2CCCC2)cc1,9.3%,8.7%,0.0%,-28.5%,2.8%,11.9%,.,
SMILES,AMA1 RON2 block,NS1 inh,Pf growth 96h,Pf growth 48h,SARS PLP yeast,HCV inh,NS1 inh valid,others
N#Cc1ccc(/C=N/NC(=S)Nc2ccc(S(=O)(=O)N3CCOCC3)cc2)cc1,109.2%,-42.7%,?,?,-0.4%,-29.0%,.,
O=C(CCCN1C(=O)/C(=C/c2ccccc2Cl)SC1=S)Nc1cccnc1,-17.4%,7.1%,87.3%,?,29.9%,?,.,
CC1Cc2nc(SCC(=O)Nc3ccc4c(c3)OCO4)n(Cc3ccccc3)c(=O)c2S1 (stereo unspecified),-1.8%,11.2µM*,-5.3%,2.33µM*,14.4%,-26.1%,31.2,
Cc1ccsc1/C=C(\C(=O)c1ccc(OC(C)C)cc1)c1nc2ccccc2o1,-26.5%,14.1µM*,?,?,5.5%,?,-29.0,
CN1CCC(n2[nH]c(-c3ccccc3)c(Cc3ccccc3)c2=O)CC1,-6.6%,0.0%,.,.,.,4.3%,.,
COc1cc(OC)c(NC(=O)c2ccoc2C)cc1Cl,-2.5%,-1.9%,.,-8.9%,-4.5%,?,.,
O=C(CCn1c(=O)c2ccccc2n(Cc2cccc([N+](=O)[O-])c2)c1=O)N1CCc2ccccc2C1,-27.6%,5.01µM*,2.4%,4.8%,-2.3%,7.2%,9.3,
CCOC(=O)N/N=C\c1ccc(OC/C=C/c2ccccc2)cc1,1.3%,6.1%,?,?,9.4%,2.6%,.,
CC1CCc2c(sc(NC(=S)NC(=O)c3ccccc3)c2C#N)C1 (stereo unspecified),18.0%,7.94µM*,51.3%,16.7%,1.6%,-4.6%,5.6,
CN(C)c1ccc(/C=N/NC(=O)c2ccc(CN3C(=O)c4cccc5cccc3c45)cc2)cc1,.,4.47µM*,-4.6%,-5.5%,26.9%,-17.8%,5.5,
Cn1cnc2c(cnn2C)c1=N,8.4%,.,.,.,.,5.4%,.,

# Assay outcomes from PubChem BioAssay.
